An excerpt weighted towards active compounds, which were near 8.1% of everything screened.
Epigenetic reg: Quantitative High-Throughput Screen for Regulators of Epigenetic Control; murine LDR cells, GFP reporter derepression, 30 h; Potency, µM (titrated, usually from 53.9 µM), for inactives: at the highest dose GFP activation, hits mostly activators; 280,000 compounds, 0.2% hits; AID 1865, 2009; also: % of control where 0% means no effect; nearly all actives have a fitted effect of over 60% in size
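Reporter derepression read as number of fluorescent GFP-positive objects, 20-120 um in size, counted by laser-scanning cytometer. Mouse LDR line with an epigenetically silenced CMV-GFP locus; compound incubation 30 h, 37 C.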
PINK1 modulator: A Quantitative High throughput Screen to Identify Chemical Modulators of PINK1 Expression; PINK1 immunofluorescence, high-content cytometry, 24 h; Potency, µM (titrated, usually from 76.6 µM), inactives show at the top dose activation (PINK1 increase), hits mostly activators; 410,000 compounds, 0.2% hits; AID 624263, 2012; active = well fitted activation curve with a large enough effect; inconclusive = small, poorly fitted or top-dose-only effect; cell line not stated here; also: % of control where 0% means no effect; nearly all actives have a fitted effect of over 65% in size
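Measures PINK1 amount and localization on or inside mitochondria by immunofluorescence. Stable cells get compounds at 5 concentrations for 24 hours before fixation and staining; CCCP controls included.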
Sfp inh: qHTS Assay for Inhibitors of Bacillus subtilis Sfp phosphopantetheinyl transferase (PPTase); Potency, µM, for the others: largest response in the series, negative = inhibition, actives largely listed as inhibitors; 4'-phosphopantetheinyl transferase ffp (Bacillus subtilis), Q9F4F7; Biochemical Sfp PPTase activity, qHTS; AID 1490, 2009; 310,000 compounds, 3.5% hits;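 also: the enzyme is Sfp with the accession as filed and its product quenches rhodamine fluorescence; 0% = enzyme reaction without inhibitor and -100% = no enzyme wells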
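Step 1, compound plus 15 nM Sfp-PPTase, 15 min, room temperature. Step 2, add rhodamine-CoA (5 uM) and BHQ-2-YbbR (12.5 uM). Step 3, read 525/598 nm fluorescence at 0 and 30 min.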
RORgamma inh: qHTS for inhibitors of ROR gamma transcriptional activity; Drosophila S2 Gal4-RORgamma UAS-luciferase reporter, 20 h; Potency, µM (highest dose often 53.6 µM), inactives show at the top dose activity change, negative = inhibition, hits mostly inhibitors; Nuclear receptor ROR-gamma (Mus musculus), P51450; AID 2551, 2010; 310,000 compounds, 5.4% hits; also: % is scaled to controls: 0 for no effect and ±100 for the full control effect; nearly all actives have a fitted effect of over 60% in size
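Read-out: Photinus luciferase luminescence; inhibitors lower reporter signal. Insect Schneider cells with Gal4-ROR gamma fusion under metallothionein promoter, UAS reporter; 700 uM final copper sulfate induction, 20 hr, ambient temperature.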
ClpP mod: qHTS Assay for Activators of ClpP; AID 651965, 2013; ATP-dependent Clp protease proteolytic subunit (Bacillus subtilis (strain 168)), P80244; purified B. subtilis ClpP, FRET peptide cleavage, 20 min; Potency, µM (highest dose often 57.5 µM), inactives show at the top dose activity change, negative = active; 340,000 compounds, 1.9% hits; active = well fitted falling curve with a large enough effect; inconclusive = small, poorly fitted or top-dose-only effect; inactive = no such curve, though single readings can be large or run the other way; also: the source files actives as falling curves though it sought activators and does not explain the sign; nearly all actives have a fitted effect of over 65% in size
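Buffer: 100 mM Tris/HCl pH8, 100 mM KCl, 0.05% low protease BSA, 2.5% glycerol, 0.01% Tween-20. ClpP 10 microg/mL final; 20 min RT; delta FRET normalized to ADEP and DMSO controls.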
VP16 counter: VP16 counterscreen qHTS for inhibitors of ROR gamma transcriptional activity | Drosophila S2 Gal4-VP16 UAS-luciferase, luminescence, 20 h | Potency, µM (highest dose often 53.6 µM), for the others: at the highest dose activity, negative = inhibition, actives largely listed as inhibitors | 310,000 compounds, 3.5% hits;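 also: Gal4-VP16 expression switched on by copper sulfate through the metallothionein promoter; % is scaled to controls: 0 for no effect and ±100 for the full control effect; nearly all actives have a fitted effect of over 50% in size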
* = called active by the depositor; ? = inconclusive; / = not tested or not shown; ! = not active in a repeat; [ ] = another dose, or the depositor's remark. Unless noted, calls follow the shape of the dose curve; as a rule, active = well fitted curve in the direction sought with a large enough effect; inconclusive = small, poorly fitted or top-dose-only effect, or another doubt; inactive = no such curve, though single readings can be large; an effect the other way counts as inactive or inconclusive. Potency is read from the fitted curve at half-maximal effect.

SMILES	Epigenetic reg	PINK1 modulator	Sfp inh	RORgamma inh	ClpP mod	VP16 counter
O=C(Nc1cccc(OCc2cc(=O)n3c4c(sc3n2)CCCC4)c1)c1ccc(F)cc1	25µM*	17%	/	/	?	/
COc1ccc(-c2nc3c4c(ncn3n2)-c2ccccc2CC42CCCC2)cc1	-3%	9%	2%	-6%	-2%	-14%
CCCC(=O)NC(=S)Nc1ccc(N2CCN(C(=O)c3cccs3)CC2)cc1	-1%	0%	11%	7.9µM*	-3%	?
Cc1ccc(S(=O)(=O)NCC(c2ccc3c(c2)OCO3)N2CCOCC2)cc1 (stereo unspecified)	/	0%	/	/	28µM*	/
O=C(Nc1ccc(N2CCOCC2)c(S(=O)(=O)Nc2ccc(Cl)cc2)c1)c1cnccn1	1%	2%	5.6µM*	?	-2%	-1%
Cc1ccc2oc(C(=O)N(C)Cc3ccc(C)o3)c(C)c2c1	/	8%	10µM*	11%	-7%	3%
CCOC(=O)CNC(=O)CSc1nc(-c2ccc(C)cc2)ns1	-4%	0%	10%	-18%	/	-3%
CC(C)c1cc(C(=O)NCc2ccc(F)cc2)no1	-2%	1%	/	/	-1%	/
S=C(c1ccc(-c2ccc(Cl)cc2Cl)o1)N1CCCCC1	-1%	1%	56µM*	?	2%	?
O=C1c2oc3ccccc3c(=O)c2C(c2ccccc2F)N1Cc1ccc2c(c1)OCO2 (stereo unspecified)	-1%	0%	/	/	0%	/
COCCCn1[nH]c2c3c(ccc2c1=O)C(=O)c1ccccc1C3=O	-1%	-1%	-18%	16µM*	0%	?
CC(C)=NNc1nc2sc3c(c2c(=O)[nH]1)CC(C)(C)OC3	2%	4%	16µM*	-13%	/	-3%
O=C(CC1C(=O)NCCN1C(=O)Nc1ccc(Cl)cc1)Nc1ccc(F)cc1 (stereo unspecified)	0%	6%	18%	31%	/	-6%
Cc1ccc(N2C(=O)CSC23C(=O)N(CC(=O)NC2CCCCC2)c2ccccc23)cc1C (stereo unspecified)	-1%	-4%	/	/	-1%	/
CCN1CCN(C(=S)Nc2ccc(Cl)cc2)CC1	-3%	1%	9%	-36%	0%	0%
CC(=O)N1CCc2c(sc3c2c(=O)n(Cc2ccccc2)c(=O)n3CC(=O)Nc2ccc(C)c(F)c2)C1	1%	-1%	/	/	0%	/
CC(C)Sc1nc2sc3c(c2c(=O)n1Cc1ccccc1)CCCC3	1%	3%	/	/	-1%	/
CCN(Cc1cc(=O)n2ccsc2n1)Cc1nc2cc(OC)c(OC)cc2c(=O)[nH]1	8%	0%	?	-42%	-4%	-1%
O=C(O)c1ccc(/C=C2\CCCc3c2nc2ccccc2c3C(=O)O)cc1	/	2%	13%	-6%	/	-7%
CC(=O)OCC(=O)N1N=C(c2ccc3ccccc3c2)CC1c1ccccc1 (stereo unspecified)	7%	2%	25µM*	?	/	-4%
CCOc1ccc(C2C(C(N)=O)=C(C)Nc3nc(SCc4ccccc4F)nn32)cc1 (stereo unspecified)	-2%	1%	/	/	-6%	/
O=c1n(Cc2ccccc2)c2cc(Cl)cnc2n1Cc1ccccc1	-3%	1%	-17%	41%	28µM*	4%[0.365 µM]
Cc1ccc(OCCOCCn2c(-c3ccc(Cl)cc3)nc3ccccc3c2=O)cc1	-2%	1%	/	/	0%	/
CC(C)(C)c1ccc(C(=O)C[n+]2ccc(Cl)c3ccc(Cl)cc32)cc1	/	/	/	/	-5%	/
O=C(O)c1ccc(C[n+]2c(-c3ccccc3)csc2Nc2ccccc2)cc1	1%	0%	5%	5.6µM*	-2%	-17%
SMILES	Epigenetic reg	PINK1 modulator	Sfp inh	RORgamma inh	ClpP mod	VP16 counter
Cc1cnc(CN2CCc3c([nH]c4ccccc34)C2CC(C)C)[nH]1 (stereo unspecified)	5%	3%	-4%	-33%	/	11%
COCCCC/C(=N\OCCN)c1ccc(C(F)(F)F)cc1	3%	/	56µM*!	6%	1%	-13%
C=CCN(C(=O)CSC1=NC(=O)CN1C(C)=O)c1nc(C)c(-c2ccccc2)s1	9%	9%	-5%	13µM*	/	?
Oc1ccc(-c2nnc(-c3ccc(O)cc3)nn2)cc1	1%	6%	12%	11µM*	-1%	?
O=C1c2cccc3cccc(c23)C(=O)N1Cc1cccnc1	-3%	9%	9%	2%	0%	12%
O=C(O)c1cccc(-c2ccc(/C=c3/sc4nc5ccccc5n4c3=O)o2)c1	?	5%	?	23%	2%	1%
Oc1ccccc1C1C=C(c2ccc3c(c2)OCO3)NC(c2cccc(Br)c2)N1 (stereo unspecified)	/	0%	/	/	/	/
CC1C/C(=N\NC(N)=S)c2cc(Cl)ccc2S1 (stereo unspecified)	1%	5%	?	0.63µM*	-1%	2µM*
CC(C)/C=N/Nc1nc(-c2ccc(Br)cc2)cs1	-10%	?	79µM*	?	1%	-28%
CCn1cc(C(=O)NCc2ccco2)c(=O)c2cc(F)c(N3CCN(C(=O)c4ccco4)CC3)cc21	-2%	-1%	?	0%	28µM*	-9%
Cc1cc(C)cc(-n2ccnc(NCc3ccc(F)cc3)c2=O)c1	-4%	0%	/	/	-14%	/
CC(C)OCCCNc1ncnc2sc3c(c12)CCCC3	-2%	1%	/	/	-4%	/
Cc1ccc2c(c1)cc1c(=O)n(Cc3cccc(Cl)c3)nc(C)n12	-1%	0%	/	/	-8%	/
COc1ccc(OC)c(/C=C/C(=O)N(C)CC(=O)Nc2ccc(N3CCOCC3)cc2)c1	/	-1%	/	/	28µM*	/
O=C(c1ccccc1)N1N=C(C(F)(F)F)CC1(O)c1ccccc1 (stereo unspecified)	/	4%	5%	-24%[1.91 µM]	-2%	?
Cc1cccc(C2CC3(CC(C)(C)NC(=S)N3)Oc3cc(O)ccc32)c1 (stereo unspecified)	8%	-2%	0%	10µM*	/	-17%
CCOC(=O)c1[nH]c2cc(OC)c(OC)cc2c1NC(=O)CN1CCN(C)CC1	-1%	/	1%	3%	/	-1%
CC(C)(C)OC(=O)N1CCc2nc(N3CCN(c4ncccn4)CC3)ncc2C1	-3%	3%	/	/	?	/
Fc1ccc(C2=CC(c3ccco3)n3ncnc3N2)cc1 (stereo unspecified)	-1%	-1%	-24%	-27%	-28%	1%
CCN(CC)c1ccc(CN(C(=O)c2cc(=O)c3ccccc3o2)C2CCS(=O)(=O)C2)cc1 (stereo unspecified)	-1%	1%	/	/	2%	/
Cc1cccc(NC(=S)NNC(=O)c2ccc(O)cc2O)c1C	-4%	0%	11%	7.9µM*	/	20µM*
CC(OC(=O)c1snc(C(=O)NC2CCCCC2)c1N)C(=O)NC(C)(C)C (stereo unspecified)	2%	-1%	13%	?	28µM*	?
